Screening data: PubChem BioAssay, National Center for Advancing Translational Sciences (NCATS)
Rhodamine fluor: compound fluoresces in the rhodamine spectral region; Rhodamine-region fluorescence, 547/598 nm, Tris buffer; active compounds read high; max dye-equivalent concentration, M; 59,000 compounds, 0.05% hits; AID 594; in the data active = max dye-equivalent concentration above about 11 nM; inconclusive = between about 1.1 nM and that limit
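Read-out is relative fluorescence at 547 nm excitation and 598 nm emission, expressed as dye-equivalent concentration using rhodamine standards on every plate. Each compound was profiled across a concentration series after 15 min in 100 mM Tris, pH 8.0.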
TexasRed autofl: Texas Red region autofluorescence; max dye-equivalent concentration, M; 59,000 compounds, 0.06% hits; Compound fluorescence, Texas Red channel, 547/618 nm; active compounds read high; in the data active = max dye-equivalent concentration above about 10 nM; inconclusive = between about 1.1 nM and that limit
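Compound fluorescence was read after 15 min at room temperature in 100 mM Tris, pH 8.0, using 547 nm excitation and 618 nm emission across a concentration series. It was expressed as Texas Red dye-equivalent concentration from an on-plate standard curve.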
A488 fluor: A488 region autofluorescence | compound autofluorescence, A488 spectral region, dye equivalency; Compound Type: qHTS ECL - MLSMR | max dye equivalency, M | 59,000 compounds, 0.1% hits | AID 591
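Intrinsic compound fluorescence is measured in 100 mM Tris buffer at pH 8.0 following 15 min incubation at room temperature. Intensities at 480 nm excitation/540 nm emission are calibrated to an on-plate A488 concentration series, giving dye-equivalent concentrations.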
Resorufin fluor: compound fluoresces in the resorufin spectral region | Compound fluorescence, resorufin region 547/598 nm, buffer; active compounds read high | max dye-equivalent concentration, M | 59,000 compounds, 0.04% hits | AID 588
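Compounds in 100 mM Tris buffer, pH 8.0, incubated 15 min at room temperature, then read with 547 nm excitation and 598 nm emission filters. Fluorescence was converted to dye-equivalent concentration using an on-plate six-point resorufin standard curve.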
A647 fluor: A647 region autofluorescence | 59,000 tested, under 10 active | max dye-equivalent concentration, M | Compound fluorescence, A647 channel (570/671 nm), Tris buffer
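Buffer was dispensed, compounds and Alexa 647 standards were pin-transferred, and plates sat 15 min at room temperature. Intensity at 570/671 nm was then converted to dye-equivalent concentration using the plate's A647 standard curve.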
Fluorescein fluor: compound autofluorescence in fluorescein spectral region. 59,000 compounds, 0.91% hits. Compound autofluorescence, 480/540 nm, fluorescein-equivalent; active compounds read high. max fluorescein-equivalent concentration, M; in the data active = max fluorescein-equivalent concentration above about 10 nM; inconclusive = between about 1.1 nM and that limit
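Tris 100 mM pH 8.0; 15 min RT; CCD read, ex 480/em 540 nm. Output: fluorescein-equivalent concentration per compound concentration, from six-point dye series on each plate.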
A number is an active result; 0 = inactive; ? = inconclusive; ! = repeats disagree. Compounds with a hit are over-represented: about 0.9% of the library has one in this group of screens. Unless noted, no rule for the calls is given here.

SMILES	Rhodamine fluor	TexasRed autofl	A488 fluor	Resorufin fluor	A647 fluor	Fluorescein fluor
NC1=C2NC=N[C@@H]2N(C/C=C\c2ccccc2)C=N1	0	0	0	0	0	0
O=S(=O)(Cc1ccccc1)N1CCc2ccccc21	2.1e-08M	2e-08M	?	1.6e-08M	0	3.4e-08M
CCn1c(CSc2nnc(-c3cccnc3)n2-c2ccccc2C)nc2cc(C(=O)O)ccc21	2.6e-07M	4.2e-07M	0	2.2e-07M	?	?
C/C(=C(/CCO)SSC[C@@H]1CCCO1)N(C=O)Cc1cnc(C)nc1N	0	0	0	0	0	?
N#CC1=C(N)C(C#N)(C#N)[C@H](c2ccoc2)[C@H]2CN(Cc3ccccc3)CC=C12	0	?	?	0	0	3.5e-08M
CCN(CC)c1ccc2cc(C(=O)Nc3ccccn3)c(=O)oc2c1	0	0	2.6e-08M	0	0	5.4e-07M
CC1CCc2cccc3c2N1c1cc(C#N)c(C#N)cc1O3 (stereo not drawn)	0	?	?	0	0	6.3e-08M
CCNc1cccc2c1C(=O)N(C)C2=O	0	0	1.28e-08M	0	0	2.69e-07M
COC(=O)N1CCC2(CC1)CN(C(c1ccccc1)c1ccccc1)C2	0	0	0	0	0	?
COc1ccc2nc(N3CCC(O)CC3)c(C#N)cc2c1	0	0	0	0	0	2.3e-08M
COc1ccccc1/C=c1\sc2nc(-c3ccco3)nn2c1=O	0	0	0	0	0	0
O=C1OCCN1/N=C\c1ccc([N+](=O)[O-])o1	0	?	0	0	0	3.11e-08M
COc1ccc2nc(N3CCCCC3)c(C#N)cc2c1	0	?	0	0	0	1.5e-08M
O=C1O[C@H](CN2CCOCC2)CN1/N=C\c1ccc([N+](=O)[O-])o1	0	0	0	0	0	?
CCOC(=O)CN=C1CC(C)(C)CC2=C1Sc1ncnc(N(C)C)c1N2	?	0	?	?	0	3.4e-08M
CC(C)C[C@H](N)C(=O)O	0	0	0	0	0	0
CN1C(=O)c2cccc(N(C)C)c2C1=O	0	0	0	0	0	?
COc1ccc2c(C)cc(SCC(=O)N3CCOCC3)nc2c1	0	0	?	0	0	5.88e-08M
COCCNc1ncnc2ccc(-c3ccc(N(C)C)cc3)cc12	0	0	0	0	0	?
COc1ccccc1NC(=O)CC1Nc2ccccc2NC1=O (stereo not drawn)	0	0	0	0	0	0
CC(C)(C)OC(=O)N1CC=C2C(C#N)=C(N)C(C#N)(C#N)[C@H](c3cccnc3)[C@H]2C1	0	0	0	0	0	?
CCOc1ccc(C2C=C(c3ccc(F)cc3)Nc3ncnn32)cc1 (stereo not drawn)	0	?	0	0	0	?
O=C(Nc1ccc2c(c1)OCO2)C1CCCN(c2nc3ccccc3s2)C1 (stereo not drawn)	1.22e-08M	2.59e-08M	0	?	0	?
COc1ccc(NC(=O)N2CCCC3(CCN(C(=O)c4ccc(OC)cc4)CC3)C2)cc1	0	0	0	0	0	2.6e-08M
CSc1ccc(C2C(C#N)=C(N)Oc3c2ccc(=O)c2c(C)oc(C)c32)cc1 (stereo not drawn)	0	0	0	0	0	?
SMILES	Rhodamine fluor	TexasRed autofl	A488 fluor	Resorufin fluor	A647 fluor	Fluorescein fluor
CC(=O)N1CC=C2C(C#N)=C(N)C(C#N)(C#N)C(C)C2C1 (stereo not drawn)	0	0	0	0	0	?
c1ccc2[nH]c(CN3CCCCCC3)nc2c1	0	0	0	0	0	?
N#Cc1c(/N=C/c2cccs2)sc2c1CCC2	0	0	0	0	0	?
CCN(CC)CCC[C@H](C)Nc1c2ccc(Cl)cc2nc2ccc(OC)cc12	0	0	?	0	0	9e-08M
O=[N+]([O-])c1ccc2ncccc2c1CCc1c([N+](=O)[O-])ccc2ncccc12	0	0	0	0	0	1.1e-08M
CCN1CC=C2C(C#N)=C(N)C(C#N)(C#N)C(c3cc(Cl)ccc3Cl)C2C1 (stereo not drawn)	0	0	0	0	0	2.4e-08M
COc1cc(C2C3CN(C)CC=C3C(C#N)=C(N)C2(C#N)C#N)ccc1OC(C)C (stereo not drawn)	0	0	?	0	0	3.6e-08M
CN=Cc1sc2ccccc2c1O	0	0	0	0	0	0
[O-][n+]1c(CN2CCCCC2)nc2cccc3c2c1-c1ccccc1-3	0	0	0	0	0	1.7e-08M
N#CC(c1nc2ccccc2nc1N1CCCC1)S(=O)(=O)c1cccs1 (stereo not drawn)	0	0	0	0	0	1.69e-08M
CCN(CC)c1ccc2cc(NC(=O)CCC(=O)O)c(=O)oc2c1	0	0	1.2e-08M	0	0	2.2e-07M
COc1ccc(OC)c([C@H]2Nc3ccccc3NC3=C2C(=O)CC(C)(C)C3)c1Br	0	?	0	0	0	0
CCOC(=O)C1CCN(c2nc3ccccc3nc2C(C#N)C(=O)OC(C)C)CC1 (stereo not drawn)	0	0	0	0	0	1.3e-08M
CCOc1ccc(/C=c2\sc3nc(-c4ccco4)nn3c2=O)cc1OCC	0	0	?	0	0	1.2e-07M
O=c1c(-c2ccc(Cl)cc2)nc2cnc(N3CCOCC3)nc2n1C1CC1	0	0	0	0	0	1.05e-08M
COc1ccc2nc(N3CCC(C)CC3)c(C#N)cc2c1	0	0	0	0	0	?
CCOc1cccc(C2C(C(=O)c3ccc(C)o3)=C(O)C(=O)N2c2nccs2)c1 (stereo not drawn)	0	0	?	0	0	4.33e-08M
CCN1C(=O)/C(=C2/SC(C)=C(C)N2CC)SC1=S	0	0	?	0	0	7.12e-08M
O=C(c1csnn1)N1CCC2(CCN(Cc3ccccc3)CC2)CC1	0	0	0	0	0	?
CC(C)(C)OC(=O)N1CC=C2C(C#N)=C(N)C(C#N)(C#N)C(c3cccs3)C2C1 (stereo not drawn)	0	0	0	0	0	1.8e-08M
COc1cccc(Nc2ncc3nc(-c4ccc(Cl)cc4)c(=O)n(C[C@H]4CCCO4)c3n2)c1	0	0	0	0	0	0
Cc1oc(C)c2c(=O)ccc3c(c12)OC(N)=C(C#N)C3c1ccccc1 (stereo not drawn)	0	0	0	0	0	1.1e-08M
CCOC(=O)C1CCCN(c2nc3ccccc3nc2C(C#N)C(=O)OC(C)C)C1 (stereo not drawn)	0	0	1.4e-08M	0	0	2.3e-07M
COc1cc(C(=O)N(CCc2ccccc2)C2CC3CCC(C2)N3C)cc(OC)c1OC (stereo not drawn)	0	?	0	0	0	0
COc1cc(/C=C/C2=NC(=O)C(C)(C)O2)ccc1O	0	0	0	0	0	2.98e-08M
Cc1c(N=C2Nc3cccc4cccc2c34)c(=O)n(-c2ccccc2)n1C	0	0	?	0	0	1.54e-07M
CCC1C2CN(C(C)=O)CC=C2C(C#N)=C(N)C1(C#N)C#N (stereo not drawn)	0	0	0	0	0	?
Cc1oc(C)c2c(=O)ccc3c(c12)OC(N)=C(C#N)C3c1ccccc1Cl (stereo not drawn)	0	0	0	0	0	1.5e-08M
N#CCCn1c(=O)c(-c2cccs2)nc2cnc(Nc3ccccc3)nc21	0	0	0	0	0	?
Cc1[nH]c2c(C)ccc(C)c2c1CC(=O)O	0	0	0	0	0	0
